# Measured values: ChEMBL document CHEMBL3988442, “University of Dundee, Small-Polar-MMV Screening Library” (2021)
# In all, about 48,000 compounds went through this assay and about 13,000 (27%) showed an effect of 50% or more. The list shows a part of the results.
# System: Wolbachia pipientis
# Assay: Anti-Wolbachia Cell-Based Screen
# Type: functional
# Parameters: scale not given: in the data most compounds retested in dose-response had high values
# Conditions: 5 µM
row,Structure (SMILES),Percent Effect [%]
1,COc1ccc2[nH]nc(CN3CCN(Cc4cccc(F)c4)CC3)c2c1,-9.903
2,CN1CCCCC[C@@H]2[C@@H]1[C@H](c1ccccc1)CN2C(=O)c1cccnc1,98.96
3,CNC(=O)c1cccnc1N1CCN(C/C=C/c2ccccc2)CC1,6.453
4,CN1CCC(CN2CCC3(CCCN(Cc4ccoc4)C3)C2=O)CC1.O=C(O)C(F)(F)F.O=C(O)C(F)(F)F (centres undefined),107.1
5,CC(=O)N1CCOC2(CCCN(C(=O)CCN3CCCCC3)C2)C1 (centres undefined),-17.75
6,O=C(O)C1(Oc2ccc3c(c2)OCO3)CCN(C2CCOCC2)CC1,140.6
7,Cc1ccc(O)c(CN2CCc3nc(-c4cccnc4)nc(O)c3C2)c1,101.6
8,Cn1ccc(CNC(=O)N2CCC(C3(C)OCCO3)CC2)c1,7.37
9,Cn1nc(C#N)c2c1CN(C(=O)c1c[nH]cn1)CCC2,-11.9
10,CN1CCCC(N(C)C(=O)c2ccc(NC(=O)c3cc[nH]n3)cc2)C1 (centres undefined),-7.369
11,O=C(NCCCc1ccc(O)cc1)C1(O)Cc2ccccc2C1,-1.893
12,COC(=O)C1CN(Cc2ccccc2C(C)(C)C#N)CCO1 (centres undefined),1.007
13,COc1cc(C(C)=O)ccc1SCC(=O)Nc1ccc(C)cn1,-18.24
14,CN(C)CCn1c2c(ccc1=O)CC(NCc1cccnc1)CC2.O=C(O)C(F)(F)F.O=C(O)C(F)(F)F.O=C(O)C(F)(F)F (centres undefined),-9.426
15,CCn1nc(C(=O)N2CCNCC2C(=O)Nc2ccc(C)nc2)cc1C (centres undefined),-9.898
16,CCN(CC)S(=O)(=O)N1CCCC(c2nccn2Cc2cccnc2)C1 (centres undefined),-1.362
17,CCSCCn1cc(-c2ncc[nH]2)nn1,7.304
18,C1CN(c2nc(C3CC3)ns2)CCS1,2.674
19,Cc1nc(N)cc(NCc2csc(N(C)C)n2)n1,-17.8
20,O=C(O)C(F)(F)F.O=C(O)C(F)(F)F.c1csc(CN2CCOCC3(CCN(C4CCOCC4)C3)C2)n1 (centres undefined),4.386
21,CC(C)NC(=O)C1CN(Cc2ccsc2)Cc2ccnn2C1.O=C(O)C(F)(F)F.O=C(O)C(F)(F)F (centres undefined),1.409
22,Cc1nsc(NC2CCN(c3ccccc3OC(F)F)C2=O)n1 (centres undefined),-11.3

row,Structure (SMILES),Percent Effect [%]
1,CCOc1ccc(CNC(C)c2cccc(S(=O)(=O)NC)c2)cc1 (centres undefined),0.3734
2,Cc1cc(-c2cc(F)ccc2C(=O)O)nc(C2CCCN(C)C2)n1 (centres undefined),126.1
3,CC1CCc2nc(O)c(C(=O)NCc3cccc(F)c3)cc2C1 (centres undefined),-1.382
4,CCn1ncc2c1CCCC2NCc1cc(Cl)c(OC)c(OC)c1 (centres undefined),-1.567
5,CN(C)C(=O)CO[C@H]1CN(Cc2cccc(C#N)c2)[C@@H]2COC[C@H]12.O=C(O)C(F)(F)F,-2.281
6,NC(=O)C1Cc2ccccc2CN1CCC(=O)N1CCc2ccccc21 (centres undefined),-4.733
7,CC(C)c1cnc(CN2CCCC(c3cc(C(N)=O)[nH]n3)C2)o1 (centres undefined),94.99
8,Cc1nc(-c2ccc(Cl)cc2)n(CC(=O)NC(C)C)c(=O)c1CCO,129.7
9,Cn1cnc2c1CCN(c1ccnc(-c3ccccc3)n1)C2,-10.53
10,O=C(Nc1cn[nH]c1)c1ccc(O)nc1,-8.814
11,CN(Cc1ccsc1)C(=O)c1ccc(C2CCCO2)s1 (centres undefined),-3.526
12,CCn1cnnc1CNC(=O)N1CCN(c2cccc(C)c2)CC1,81.4
13,Cc1ccc(N2Cc3c(CN(C)C)nn(C)c3C2)nn1,-4.068
14,Cc1nc(Nc2ccccn2)cc(C2CCCN2Cc2ncc[nH]2)n1 (centres undefined),129.4
15,CCOCCCn1c(NC(=O)c2cnc(C)cn2)nc2ccccc21,19.12
16,CCCc1nc(C)cc(NCCc2nnc(N)s2)n1,113
17,Cc1cnn(CC2CN(Cc3nnc(-c4ccccc4)o3)CCO2)c1 (centres undefined),113.1
18,COC(=O)CCCNC(=O)c1cc(COc2cncc(Cl)c2)on1,3.929
19,CS(=O)(=O)NC1(CCc2ccc(NC(=O)C3CC3)nc2)CCCCC1,95.32
20,Cc1ccc(S(=O)(=O)N2CCC(S(C)(=O)=O)CC2)cc1C,132.3
21,COc1ccc(Oc2cccnc2)cc1CN1CCCC1,40.81
22,O=C(NC1CCCC1)N1CC[C@H]2[C@H]1CCN2c1nncs1.O=C(O)C(F)(F)F,1.453
